Data from PubChem BioAssay (Tox21).
Records with an inconclusive call do not appear. Activity calls are given as the source filed them. Unless noted, calls come from the whole dose curve; as a rule, active = well fitted curve in the direction sought with a large enough effect in the repeat runs; inconclusive = weak or mixed curves; inactive = no such curve, though single readings can be large; an effect the other way counts as inactive or inconclusive.

Columns and labels:
[1] = qHTS assay to identify aromatase inhibitors - cell viability counter screen (AID 743084);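 note: cells stimulated with testosterone during compound exposure; nearly all actives have a fitted effect of over 55% in size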
[2] = biological target: Aryl hydrocarbon receptor (Homo sapiens) (UniProt P35869); test: qHTS assay to identify small molecule that activate the aryl hydrocarbon receptor (AhR) signaling pathway (AID 743085);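 note: HG2L7.5c1 human HepG2 liver cells with stably integrated DRE-driven firefly reporter; series mostly up to about 70 µM; nearly all actives have a fitted effect of over 15% in size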
How it was run: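 Reporter assay in engineered HepG2 line HG2L7.5c1, whose plasmid carries twenty dioxin responsive elements upstream of firefly luciferase. Treatment lasted 24 h at 37C; ONE-Glo luminescence gauged induction.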

[3] = qHTS assay to identify small molecule that activate the aryl hydrocarbon receptor (AhR) signaling pathway - cell viability counter screen (AID 743086);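 note: HepG2 liver cells carrying the AhR DRE luciferase reporter; series mostly up to about 70 µM; nearly all actives have a fitted effect of over 45% in size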
How it was run: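 HepG2-AhR-luc (HG2L7.5c1) cells, 4000/well, were preincubated 5 h at 37C, exposed to compound in qHTS format for 24 hr at 37C, then given CellTiter-Fluor for 30 min; viability was read as fluorescence in the reporter wells.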

[4] = biological target: Peroxisome proliferator-activated receptor gamma (Homo sapiens) (UniProt P37231); test: qHTS assay to identify small molecule agonists of the peroxisome proliferator-activated receptor gamma (PPARg) signaling pathway (AID 743094; active = well fitted activation curve with a large enough effect in the signal ratio in the repeat runs, not every such curve was filed as active; the % refers to the signal ratio)
How it was run: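 Stably transfected HEK293H cells (GeneBLAzer PPARg UAS-bla) were incubated with test substances for 17 h at 37C after a 5 h pre-incubation; beta-lactamase activity was then detected by FRET substrate fluorescence.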

[5] = biological target: Peroxisome proliferator-activated receptor gamma (Homo sapiens) (UniProt P37231); test: qHTS assay to identify small molecule antagonists of the peroxisome proliferator-activated receptor gamma (PPARg) signaling pathway (AID 743191; calls by dose curve; note: series mostly up to about 63 µM; nearly all actives have a fitted effect of over 30% in size)
How it was run: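 GeneBLAzer PPARg UAS-bla HEK293H cells carrying a UAS-driven beta-lactamase reporter were plated at 3000 cells/well, preincubated 5 h at 37C, then given compound for 17 h at 37C; LiveBLAzer B/G FRET substrate was read after 1 h at room temperature.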

[6] = qHTS assay to identify small molecule antagonists of the peroxisome proliferator-activated receptor gamma (PPARg) signaling pathway - cell viability counter screen (AID 743194); note: nearly all actives have a fitted effect of over 55% in size
How it was run: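 PPARg-UAS-bla HEK293H cells were plated, rested 5 h at 37 C, then treated with compounds plus rosiglitazone (50 nM final) for 17 h at 37 C; viability was then read by CellTiter-Glo luminescence after 30 min at room temperature.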

[7] = qHTS assay for small molecule agonists of the antioxidant response element (ARE) signaling pathway (AID 743202; active = well fitted activation curve with a large enough effect in the signal ratio in the repeat runs, not every such curve was filed as active; the % refers to the signal ratio)
How it was run: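 Read-out: LiveBLAzer B/G FRET substrate fluorescence after 2 h at room temperature, following 16 h compound treatment at 37 C of HepG2 cells carrying an ARE-driven beta-lactamase reporter.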

[8] = qHTS assay for small molecule agonists of the antioxidant response element (ARE) signaling pathway - cell viability counter screen (AID 743203; calls by dose curve; note: nearly all actives have a fitted effect of over 55% in size)
How it was run: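 Cells (ARE-bla HepG2, 2,000/well) receive DMSO-dissolved compounds after a 5 hrs rest. Plates incubate 16 hrs at 37C/5% CO2. CellTiter-Glo luminescence is then recorded after 30 min at room temperature.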

[9] = qHTS assay for small molecule activators of the heat shock response signaling pathway - cell viability counter screen (AID 743209); note: nearly all actives have a fitted effect of over 50% in size
How it was run: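 Quantitative HTS format, Tox21 10K library. HeLa cells carrying an HSE-driven beta-lactamase reporter were treated 5 h at 37 C, then assessed for viability by CellTiter-Glo luminescence.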

[10] = qHTS assay for small molecule activators of the heat shock response signaling pathway (AID 743210; active = well fitted activation curve with a large enough effect in the signal ratio in the repeat runs, with a control signal flat, not every such curve was filed as active; the % refers to the signal ratio; note: series mostly up to about 63 µM)
How it was run: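 HSE-bla HeLa cells (beta-lactamase reporter under heat shock response elements) were exposed to compounds for 5 h at 37 C, then loaded with LiveBLAzer B/G FRET substrate for 2.5 h at room temperature before fluorescence reading.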

[11] = biological target: Peroxisome proliferator-activated receptor delta (Homo sapiens) (UniProt Q03181); test: qHTS assay to identify small molecule agonists of the peroxisome proliferator-activated receptor delta (PPARd) signaling pathway (AID 743212; calls by dose curve)
How it was run: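 GeneBLAzer PPARd UAS-bla HEK293H cells (beta-lactamase reporter under UAS control), plated and rested 5 h at 37 C, then exposed to compounds in DMSO at 37 C; LiveBLAzer B/G FRET substrate added, 2 h room temperature, fluorescence read.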

[12] = biological target: Peroxisome proliferator-activated receptor delta (Homo sapiens) (UniProt Q03181); test: qHTS assay to identify small molecule antagonists of the peroxisome proliferator-activated receptor delta (PPARd) signaling pathway (AID 743215; active = well fitted inhibition curve with a large enough effect in the signal ratio in the repeat runs, not every such curve was filed as active; the % refers to the signal ratio;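 note: cells stimulated with agonist L165041 at 300 nM final during compound exposure; series mostly up to about 62 µM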)
How it was run: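 Antagonist-mode beta-lactamase reporter screen: HEK293H cells with UAS-bla under PPARd control, stimulated by 300 nM L165041 (final) alongside test compound for 17 h at 37 C, then FRET fluorescence after 2 h substrate incubation.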

[13] = qHTS assay to identify small molecule agonists of the farnesoid-X-receptor (FXR) signaling pathway - cell viability counter screen (AID 743218); note: nearly all actives have a fitted effect of over 45% in size
How it was run: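 In GeneBLAzer FXR-UAS-bla HEK 293T cells, compounds act for 16 h at 37 C. Cell viability is then scored in the reporter wells by CellTiter-Glo, 30 min at RT, luminescence.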

[14] = qHTS assay to identify small molecule antagonists of the farnesoid-X-receptor (FXR) signaling pathway - cell viability counter screen (AID 743221; active = well fitted cell-killing curve with a large enough effect in the repeat runs, not every such curve was filed as active; note: nearly all actives have a fitted effect of over 50% in size)
How it was run: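 CellTiter-Glo, 30 min RT, luminescence; same wells as the LiveBLAzer FRET read. Cells: FXR-UAS-bla HEK 293T. Treatment: compound with chenodeoxycholic acid 50 uM final, 16 h at 37 C.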

[15] = qHTS assay to identify small molecule agonists of the peroxisome proliferator-activated receptor delta (PPARd) signaling pathway - cell viability counter screen (AID 743211); note: nearly all actives have a fitted effect of over 55% in size
How it was run: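 Multiplexed format: after the 2 h room-temperature LiveBLAzer B/G FRET step, CellTiter-Glo was added to the same wells. Luminescence after 30 min gave cell viability; compound exposure was 17 h at 37C.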

[16] = qHTS assay to identify small molecule antagonists of the peroxisome proliferator-activated receptor delta (PPARd) signaling pathway - cell viability counter screen (AID 743213); note: nearly all actives have a fitted effect of over 50% in size
How it was run: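 In this counter screen, HEK293H cells carrying a UAS-beta-lactamase reporter are co-treated with test compounds and 300 nM L165041 (final) for 17 h at 37 C; cell viability is quantified by CellTiter-Glo luminescence.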

[17] = biological target: Vitamin D3 receptor (Homo sapiens) (UniProt P11473); test: qHTS assay to identify small molecule agonists of the vitamin D receptor (VDR) signaling pathway (AID 743222; calls by dose curve)
How it was run: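 Agonist activity measured in VDR-bla reporter cells. Exposure 16 h, 37C, 5% CO2; detection by B/G FRET substrate, 2 h RT.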

[18] = biological target: Vitamin D3 receptor (Homo sapiens) (UniProt P11473); test: qHTS assay to identify small molecule antagonists of the vitamin D receptor (VDR) signaling pathway (AID 743223; active = well fitted inhibition curve with a large enough effect in the signal ratio in the repeat runs, not every such curve was filed as active; the % refers to the signal ratio)
How it was run: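 After VDR-bla cells are plated and left 4 h at 37C, DMSO-dissolved compounds and 3 nM (final) calcitriol agonist are added. Incubation continues 16 h at 37C; FRET beta-lactamase substrate then develops 2 h at room temperature.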

[19] = biological target: Bile acid receptor (Homo sapiens) (UniProt Q96RI1); test: qHTS assay to identify small molecule antagonists of the farnesoid-X-receptor (FXR) signaling pathway (AID 743217; active = well fitted inhibition curve with a large enough effect in the signal ratio in the repeat runs, not every such curve was filed as active; the % refers to the signal ratio)
How it was run: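 Beta-lactamase reporter under UAS control in HEK 293T cells; compound exposure 16 h at 37 °C in the presence of chenodeoxycholic acid (50 uM final); signal from B/G FRET substrate after 2 h at room temperature.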

[20] = biological target: Bile acid receptor (Homo sapiens) (UniProt Q96RI1); test: qHTS assay to identify small molecule agonists of the farnesoid-X-receptor (FXR) signaling pathway (AID 743220; active = well fitted activation curve with a large enough effect in the signal ratio in the repeat runs, not every such curve was filed as active; the % refers to the signal ratio)
How it was run: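 Beta-lactamase reporter under UAS control in GeneBLAzer FXR HEK 293T cells (5000/well) measured with LiveBLAzer FRET substrate after 2 h at room temperature. Compound exposure lasted 16 h at 37C.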

Measured: Potency

Chain of Peroxisome proliferator-activated receptor gamma (Homo sapiens) (P37231 whole entry, looked up): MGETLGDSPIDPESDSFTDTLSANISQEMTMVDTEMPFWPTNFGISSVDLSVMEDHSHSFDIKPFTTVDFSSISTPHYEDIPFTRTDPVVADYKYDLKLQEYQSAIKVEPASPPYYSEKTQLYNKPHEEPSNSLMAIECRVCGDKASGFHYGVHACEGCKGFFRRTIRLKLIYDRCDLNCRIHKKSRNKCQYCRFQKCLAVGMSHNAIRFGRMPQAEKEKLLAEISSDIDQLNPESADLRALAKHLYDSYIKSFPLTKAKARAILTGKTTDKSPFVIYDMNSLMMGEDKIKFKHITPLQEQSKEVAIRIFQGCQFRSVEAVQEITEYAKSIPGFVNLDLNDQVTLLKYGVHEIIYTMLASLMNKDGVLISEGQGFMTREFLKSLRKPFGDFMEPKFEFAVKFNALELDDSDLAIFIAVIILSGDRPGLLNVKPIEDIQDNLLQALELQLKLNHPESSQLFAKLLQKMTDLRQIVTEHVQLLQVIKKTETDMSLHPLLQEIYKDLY
Chain of Peroxisome proliferator-activated receptor delta (Homo sapiens) (Q03181 whole entry, looked up): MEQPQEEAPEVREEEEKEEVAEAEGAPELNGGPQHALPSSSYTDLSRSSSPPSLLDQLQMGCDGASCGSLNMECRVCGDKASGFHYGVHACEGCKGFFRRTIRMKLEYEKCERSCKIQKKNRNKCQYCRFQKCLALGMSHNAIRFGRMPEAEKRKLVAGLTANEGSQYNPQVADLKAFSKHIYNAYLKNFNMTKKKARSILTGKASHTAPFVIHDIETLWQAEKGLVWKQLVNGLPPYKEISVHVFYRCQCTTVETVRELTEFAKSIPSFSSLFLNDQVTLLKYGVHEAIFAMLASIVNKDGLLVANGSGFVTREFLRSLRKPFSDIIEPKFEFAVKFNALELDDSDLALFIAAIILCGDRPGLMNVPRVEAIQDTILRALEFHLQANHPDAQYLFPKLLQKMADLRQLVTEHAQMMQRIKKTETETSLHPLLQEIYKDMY
Chain of Bile acid receptor (Homo sapiens) (Q96RI1 whole entry, looked up): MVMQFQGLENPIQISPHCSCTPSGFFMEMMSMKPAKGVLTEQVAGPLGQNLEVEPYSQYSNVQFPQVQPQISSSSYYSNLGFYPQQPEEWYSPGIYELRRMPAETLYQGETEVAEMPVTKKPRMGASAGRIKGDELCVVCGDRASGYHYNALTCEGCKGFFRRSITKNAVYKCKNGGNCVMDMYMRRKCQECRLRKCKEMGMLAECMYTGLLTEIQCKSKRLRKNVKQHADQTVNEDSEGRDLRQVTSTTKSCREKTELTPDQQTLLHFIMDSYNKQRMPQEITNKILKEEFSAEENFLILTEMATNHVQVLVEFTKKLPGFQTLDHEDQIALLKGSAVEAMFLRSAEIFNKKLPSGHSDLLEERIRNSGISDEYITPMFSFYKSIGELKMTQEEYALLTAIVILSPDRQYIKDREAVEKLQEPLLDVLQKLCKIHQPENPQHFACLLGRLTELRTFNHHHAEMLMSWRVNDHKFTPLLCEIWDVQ
Chain of Aryl hydrocarbon receptor (Homo sapiens) (P35869 whole entry, looked up): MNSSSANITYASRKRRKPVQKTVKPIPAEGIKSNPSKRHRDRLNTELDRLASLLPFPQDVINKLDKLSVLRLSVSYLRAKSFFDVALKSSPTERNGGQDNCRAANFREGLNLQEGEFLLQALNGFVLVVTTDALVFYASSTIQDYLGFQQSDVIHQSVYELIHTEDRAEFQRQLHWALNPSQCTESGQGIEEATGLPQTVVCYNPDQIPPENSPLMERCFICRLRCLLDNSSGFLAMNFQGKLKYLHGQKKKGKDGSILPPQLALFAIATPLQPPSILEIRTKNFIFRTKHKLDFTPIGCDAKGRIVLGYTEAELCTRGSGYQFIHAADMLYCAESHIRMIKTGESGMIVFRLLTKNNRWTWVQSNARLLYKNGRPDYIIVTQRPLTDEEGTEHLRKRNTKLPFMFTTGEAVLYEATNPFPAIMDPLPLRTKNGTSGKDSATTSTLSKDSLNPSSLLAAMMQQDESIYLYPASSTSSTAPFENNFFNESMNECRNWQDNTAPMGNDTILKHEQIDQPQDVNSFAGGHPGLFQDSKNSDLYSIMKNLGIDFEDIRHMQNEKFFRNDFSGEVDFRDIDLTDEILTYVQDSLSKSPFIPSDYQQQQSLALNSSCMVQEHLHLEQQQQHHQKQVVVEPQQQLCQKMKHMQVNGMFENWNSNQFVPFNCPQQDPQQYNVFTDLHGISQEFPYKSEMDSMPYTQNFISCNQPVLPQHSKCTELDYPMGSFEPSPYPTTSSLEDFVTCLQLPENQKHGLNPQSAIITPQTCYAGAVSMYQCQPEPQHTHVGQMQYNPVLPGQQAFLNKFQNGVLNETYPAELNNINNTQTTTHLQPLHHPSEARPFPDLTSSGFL
Chain of Vitamin D3 receptor (Homo sapiens) (P11473 whole entry, looked up): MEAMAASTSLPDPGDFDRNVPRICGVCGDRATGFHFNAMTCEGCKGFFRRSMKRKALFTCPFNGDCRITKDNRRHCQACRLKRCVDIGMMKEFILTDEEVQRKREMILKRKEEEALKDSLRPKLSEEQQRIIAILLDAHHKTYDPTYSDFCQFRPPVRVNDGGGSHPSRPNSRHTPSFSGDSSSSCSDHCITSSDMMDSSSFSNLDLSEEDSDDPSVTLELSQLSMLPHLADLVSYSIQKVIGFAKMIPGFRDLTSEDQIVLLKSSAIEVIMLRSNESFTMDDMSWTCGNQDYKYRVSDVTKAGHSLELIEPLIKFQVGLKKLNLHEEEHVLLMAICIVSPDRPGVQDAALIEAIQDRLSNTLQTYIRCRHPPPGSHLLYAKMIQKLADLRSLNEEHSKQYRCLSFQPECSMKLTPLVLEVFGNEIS

C=C(C)C(=O)OCCCCCCCCCCCCC
not listed: [15] | [16] | [17] | [18] | [19] | [20]
inactive: all other assays above

Cc1ccc(OC(=O)c2ccccc2O)cc1
not listed: [13] | [19] | [20]
inactive: all other assays above

CCC(=O)OC
not listed: [11] | [12] | [16] | [19] | [20]
inactive: all other assays above

CO[C@]1(NC(=O)CSC(F)F)C(=O)N2C(C(=O)O)=C(CSc3nnnn3CCO)CO[C@H]21
not listed: [19] | [20]
inactive: all other assays above

CCCCCCCCCI
not listed: [6] | [8] | [17] | [18] | [19] | [20]
inactive: all other assays above

O[C@@H]1CO[C@H]2[C@@H]1OC[C@@H]2O
not listed: [15]
inactive: all other assays above

O=C(CCCN1CC=C(n2c(=O)[nH]c3ccccc32)CC1)c1ccc(F)cc1
inactive: [1] | [2] | [3] | [4] | [5] | [7] | [8] | [10] | [11] | [12] | [14]

COc1ccccc1N1CCN(CCCCNC(=O)c2ccc(-c3ccc(C(C)=O)cc3)cc2)CC1
not listed: [7] | [15]
inactive: all other assays above

CC(=O)Nc1ccc(C)cc1C
not listed: [15]
inactive: all other assays above

C[C@]12CC[C@@H]3c4ccc(O)cc4CC[C@H]3[C@@H]1CC[C@@H]2OC(=O)CCC1CCCC1
not listed: [6] | [9] | [10] | [13] | [15] | [19]
inactive: all other assays above

CCCCCCCCN
not listed: [9] | [19] | [20]
inactive: all other assays above

N#CCc1ccc(Cl)cc1Cl
not listed: [9] | [12] | [18] | [19] | [20]
inactive: all other assays above

CCOC(=O)c1ccc(I)cc1
not listed: [9]
inactive: all other assays above

O=C(OC(=O)c1ccccc1)c1ccccc1
not listed: [6] | [15] | [16] | [18] | [19] | [20]
inactive: all other assays above

Cc1cc2c(OCC(CNC(C)(C)C)OC(=O)c3ccccc3)cccc2[nH]1 (stereo not drawn)
not listed: [8] | [11] | [13] | [19] | [20]
inactive: all other assays above

CN(C)CCN1C(=O)c2ccccc2N(C)c2ccccc21
not listed: [8] | [15]
inactive: all other assays above

O=C(/C=C/c1ccccc1)OCCc1ccccc1
inactive: [1] | [2] | [3] | [4] | [5] | [6] | [8] | [9] | [10] | [16] | [14]
